# In publication PMC11006913:
# Assays:
# [1] = molecular target: NKX3-2 (Homo sapiens, UniProt P78367 192-278, P234S); assay: PBM; 200 nM protein, PBS; conditions: dsDNA, one strand shown
# [2] = molecular target: NKX3-2 (Homo sapiens, UniProt P78367 192-278); assay: PBM; 200 nM protein, PBS; conditions: dsDNA, one strand shown
# NKX3-2 (Homo sapiens, UniProt P78367 192-278), sequence (P78367 192-278): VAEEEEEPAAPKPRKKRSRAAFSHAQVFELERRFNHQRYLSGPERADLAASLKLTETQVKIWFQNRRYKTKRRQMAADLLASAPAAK
# NKX3-2 (Homo sapiens, UniProt P78367 192-278, P234S), sequence (P78367 192-278 P234S): as the sequence (P78367 192-278) above, with P43S counted along it
Sequence,binding signal [1],binding signal [2]
ATATGAGG,"11.6 upbm affinity estimate (log intensity, higher = more binding, comparable within an allelic series)","11.6 upbm affinity estimate (log intensity, higher = more binding, comparable within an allelic series)"
AAAGTGGG,"12.4 upbm affinity estimate (log intensity, higher = more binding, comparable within an allelic series)","12.6 upbm affinity estimate (log intensity, higher = more binding, comparable within an allelic series)"
GCCCCCGA,"10.4 upbm affinity estimate (log intensity, higher = more binding, comparable within an allelic series)","10.4 upbm affinity estimate (log intensity, higher = more binding, comparable within an allelic series)"
GGTGGTAC,"10.5 upbm affinity estimate (log intensity, higher = more binding, comparable within an allelic series)","10.6 upbm affinity estimate (log intensity, higher = more binding, comparable within an allelic series)"
ACCTCTTG,"11.6 upbm affinity estimate (log intensity, higher = more binding, comparable within an allelic series)","11.7 upbm affinity estimate (log intensity, higher = more binding, comparable within an allelic series)"
ACCGAACC,"10.6 upbm affinity estimate (log intensity, higher = more binding, comparable within an allelic series)","10.7 upbm affinity estimate (log intensity, higher = more binding, comparable within an allelic series)"
ATCCCGCC,"10.7 upbm affinity estimate (log intensity, higher = more binding, comparable within an allelic series)","10.7 upbm affinity estimate (log intensity, higher = more binding, comparable within an allelic series)"
AGCCTGGA,"10.6 upbm affinity estimate (log intensity, higher = more binding, comparable within an allelic series)","10.6 upbm affinity estimate (log intensity, higher = more binding, comparable within an allelic series)"
AGTGGAGA,"11.7 upbm affinity estimate (log intensity, higher = more binding, comparable within an allelic series)","11.7 upbm affinity estimate (log intensity, higher = more binding, comparable within an allelic series)"
GAGTGACA,"11.4 upbm affinity estimate (log intensity, higher = more binding, comparable within an allelic series)","11.5 upbm affinity estimate (log intensity, higher = more binding, comparable within an allelic series)"
CCTAAGTA,"12.1 upbm affinity estimate (log intensity, higher = more binding, comparable within an allelic series)","12.1 upbm affinity estimate (log intensity, higher = more binding, comparable within an allelic series)"
GAGTGCAC,"12.2 upbm affinity estimate (log intensity, higher = more binding, comparable within an allelic series)","12.4 upbm affinity estimate (log intensity, higher = more binding, comparable within an allelic series)"
CGGGTCGA,"10.6 upbm affinity estimate (log intensity, higher = more binding, comparable within an allelic series)","10.6 upbm affinity estimate (log intensity, higher = more binding, comparable within an allelic series)"
CCAGACCA,"10.6 upbm affinity estimate (log intensity, higher = more binding, comparable within an allelic series)","10.5 upbm affinity estimate (log intensity, higher = more binding, comparable within an allelic series)"
ACCACGGC,"10.5 upbm affinity estimate (log intensity, higher = more binding, comparable within an allelic series)","10.5 upbm affinity estimate (log intensity, higher = more binding, comparable within an allelic series)"
AGACCACT,"12 upbm affinity estimate (log intensity, higher = more binding, comparable within an allelic series)","12.1 upbm affinity estimate (log intensity, higher = more binding, comparable within an allelic series)"
GCCGTGCC,"10.6 upbm affinity estimate (log intensity, higher = more binding, comparable within an allelic series)","10.6 upbm affinity estimate (log intensity, higher = more binding, comparable within an allelic series)"
AAGTAGGT,"11.7 upbm affinity estimate (log intensity, higher = more binding, comparable within an allelic series)","11.8 upbm affinity estimate (log intensity, higher = more binding, comparable within an allelic series)"
AAGAGTGG,"12.5 upbm affinity estimate (log intensity, higher = more binding, comparable within an allelic series)","12.7 upbm affinity estimate (log intensity, higher = more binding, comparable within an allelic series)"

Sequence,binding signal [1],binding signal [2]
GCCCTCAA,"11.6 upbm affinity estimate (log intensity, higher = more binding, comparable within an allelic series)","11.7 upbm affinity estimate (log intensity, higher = more binding, comparable within an allelic series)"
AAGGGCCT,"11.9 upbm affinity estimate (log intensity, higher = more binding, comparable within an allelic series)","12 upbm affinity estimate (log intensity, higher = more binding, comparable within an allelic series)"
GCCCGGCC,"10.3 upbm affinity estimate (log intensity, higher = more binding, comparable within an allelic series)","10.2 upbm affinity estimate (log intensity, higher = more binding, comparable within an allelic series)"
CACGGACC,"10.6 upbm affinity estimate (log intensity, higher = more binding, comparable within an allelic series)","10.6 upbm affinity estimate (log intensity, higher = more binding, comparable within an allelic series)"
AAGTGGGA,"12.6 upbm affinity estimate (log intensity, higher = more binding, comparable within an allelic series)","12.6 upbm affinity estimate (log intensity, higher = more binding, comparable within an allelic series)"
CGCGGTAC,"10.8 upbm affinity estimate (log intensity, higher = more binding, comparable within an allelic series)","10.8 upbm affinity estimate (log intensity, higher = more binding, comparable within an allelic series)"
CACTCTCG,"11.9 upbm affinity estimate (log intensity, higher = more binding, comparable within an allelic series)","12 upbm affinity estimate (log intensity, higher = more binding, comparable within an allelic series)"
AACGTGGC,"10.5 upbm affinity estimate (log intensity, higher = more binding, comparable within an allelic series)","10.5 upbm affinity estimate (log intensity, higher = more binding, comparable within an allelic series)"
CGGTTGAC,"10.5 upbm affinity estimate (log intensity, higher = more binding, comparable within an allelic series)","10.5 upbm affinity estimate (log intensity, higher = more binding, comparable within an allelic series)"
AGGCGCCG,"10.5 upbm affinity estimate (log intensity, higher = more binding, comparable within an allelic series)","10.5 upbm affinity estimate (log intensity, higher = more binding, comparable within an allelic series)"
GCCTGACC,"10.6 upbm affinity estimate (log intensity, higher = more binding, comparable within an allelic series)","10.6 upbm affinity estimate (log intensity, higher = more binding, comparable within an allelic series)"
GACGGGAC,"10.5 upbm affinity estimate (log intensity, higher = more binding, comparable within an allelic series)","10.5 upbm affinity estimate (log intensity, higher = more binding, comparable within an allelic series)"
ACCGCTGG,"10.5 upbm affinity estimate (log intensity, higher = more binding, comparable within an allelic series)","10.5 upbm affinity estimate (log intensity, higher = more binding, comparable within an allelic series)"
AACCAGCC,"10.4 upbm affinity estimate (log intensity, higher = more binding, comparable within an allelic series)","10.4 upbm affinity estimate (log intensity, higher = more binding, comparable within an allelic series)"
CCAGGCAA,"10.7 upbm affinity estimate (log intensity, higher = more binding, comparable within an allelic series)","10.6 upbm affinity estimate (log intensity, higher = more binding, comparable within an allelic series)"
CCACTTCC,"12.6 upbm affinity estimate (log intensity, higher = more binding, comparable within an allelic series)","12.7 upbm affinity estimate (log intensity, higher = more binding, comparable within an allelic series)"
AACGCCGG,"10.6 upbm affinity estimate (log intensity, higher = more binding, comparable within an allelic series)","10.6 upbm affinity estimate (log intensity, higher = more binding, comparable within an allelic series)"
AGCATTCC,"10.4 upbm affinity estimate (log intensity, higher = more binding, comparable within an allelic series)","10.4 upbm affinity estimate (log intensity, higher = more binding, comparable within an allelic series)"
AGAAGTGG,"12.5 upbm affinity estimate (log intensity, higher = more binding, comparable within an allelic series)","12.7 upbm affinity estimate (log intensity, higher = more binding, comparable within an allelic series)"
